The whole screen tested about 2,300 compounds, of which about 790 (34%) were called active. No rule for the calls is given here. This is one part of the list. Measured potencies and affinities stand elsewhere.

The nature of the assay: THP-1 cell cytotoxicity, dose response, cytotoxicity control for non-replicating M. tuberculosis project (AID 489025). As to conditions: THP-1 cell viability; series mostly up to 40 µM; viability: at the top concentration.
The viability is a read-out of living cells in per cent, often relative to untreated cells. As for `CC(=O)c1ccc(OCC(=O)Nc2ccc3c(c2)CCC3)cc1`, the “viability” value is 90.6% (inactive).

Consider `Cc1nnc(N/N=C/c2ccc(-c3ccc(Br)cc3)o2)n1N`, for which the “viability” value was 104% (inactive).

As for `CC(=O)N(c1nnc(-c2ccc(C)cc2)s1)C1CCCC1`, the “viability” value was 99.3% (inactive).

Consider `O=C(c1ccccc1[N+](=O)[O-])N1N=C(c2ccccc2)CC1(O)C(F)(F)F` (stereo unspecified), for which the “viability” value was 85.2% (inactive).

On to `CC1=NN(C(=O)c2cc(C)nn2C)C(O)(C(F)(F)F)C1` (stereo unspecified), for which the “viability” value was 112% (inactive).

For the compound `CC1=NN(C(=O)c2csc(C(C)C)c2)C(O)(C(F)(F)F)C1` (stereo unspecified), the “viability” value was 109% (inactive).

Consider `CC1=NN(C(=O)CCCc2ccccc2)C(O)(C(F)(F)F)C1` (stereo unspecified), for which the “viability” value was 103% (inactive).

For `CCOC(=O)C1=C(C)NC(=O)NC1c1ccc(-c2ccc(F)cc2)o1` (stereo unspecified), the “viability” value is 100% (inactive).

Turning to `COc1cccc(-c2nc(C=O)cs2)c1`, the “viability” value is 99.6% (inactive).

Consider `CCOC(=O)c1cc(-c2cccc([N+](=O)[O-])c2)on1`, for which the “viability” value was 95.3% (inactive).

Regarding `CC(NC(=O)c1cccc(F)c1)C1CC2CCC1C2` (stereo unspecified), the “viability” value was 93.8% (inactive).

For the compound `COc1ccc(CNC(=O)COC(=O)C2CC3C=CC2C3)cc1` (stereo unspecified), the “viability” value is 114% (inactive).

`CCCCNC(=O)Nc1nnc(-c2ccc(Cl)cc2)o1`: the “viability” value was 89.7% (inactive).

Consider `O=C(CCN1CCC(c2cccs2)=N1)c1cccs1`, for which the “viability” value was 91.7% (inactive).

Regarding `O=c1ccn(-c2ccccc2)[nH]1`, the “viability” value is 120% (inactive).

Turning to `COC(=O)c1ccc(CO/N=C/c2ccc(OC)cc2)o1`, the “viability” value was 117% (inactive).

Regarding `CCOC(=O)c1c(-c2ccc(C)o2)csc1NC(=O)CN1CCCCC1`, the “viability” value is 76.7% (inactive).

With `Cc1ccc(C(=O)COC(=O)CCc2ccc(S(=O)(=O)N3CCCCC3)cc2)cc1`, the “viability” value is 130% (inactive).

As for `Cc1ccc(OCC(=O)N2CCCc3ccccc32)cc1`, the “viability” value was 76% (inactive).

Take `COc1cc2c(cc1OC)CN(CCC(=O)c1ccc(Br)cc1)CC2`: the “viability” value was 94.5% (inactive).

In the case of `CC(C)Oc1ccc(CNC(=O)Oc2ccccc2)cc1`, the “viability” value is 112% (inactive).

With `COc1ccc(C(=O)CCNc2ccc(F)cc2)cc1`, the “viability” value was 94.5% (inactive).

As to `COc1ccc(C(O)CNc2ccc(C)cc2)cc1` (stereo unspecified), the “viability” value is 86.4% (inactive).

Consider `COc1ccc(C(C)NC(=O)CCc2ccccc2)cc1` (stereo unspecified), for which the “viability” value was 105% (inactive).

Take `COc1ccc(OC(=O)C(C)N2C(=O)c3ccccc3C2=O)cc1` (stereo unspecified): the “viability” value is 123% (inactive).

Take `CN(C)Cc1ccccc1Sc1ccccc1Br`: the “viability” value was 93% (inactive).

`COC(=O)COc1ccc2c(-c3ccc(OC)cc3)cc(=O)oc2c1`: the “viability” value was 106% (inactive).

Regarding `O=C(NNc1nc2cc3c(cc2s1)OCCO3)c1ccccc1`, the “viability” value is 94.1% (inactive).

`CCOCC(=O)Nc1nc2ccc(C)cc2s1`: the “viability” value is 103% (inactive).

Take `O=C(Nc1nccs1)c1ccccn1`: the “viability” value is 103% (inactive).

For `Cc1ccc(C)c(-c2csc(NC(=O)c3cnccn3)n2)c1`, the “viability” value was 98.3% (inactive).

For `O=C(Nc1c(F)cc(F)cc1Br)c1cc(-c2ccccc2)on1`, the “viability” value was 110% (inactive).

Turning to `Cc1nc2ccc(OC(=O)c3ccccc3)cc2s1`, the “viability” value was 126% (inactive).

For `CCOc1ccc2nc(/N=C/c3nc(-c4ccccc4)oc3O)sc2c1`, the “viability” value is 113% (inactive).

For the compound `O=C(CCN1CCC(c2ccccc2)C1)c1ccccc1` (stereo unspecified), the “viability” value is 82.5% (inactive).

As for `O=C(CNC(=O)c1ccccc1F)OCc1csc(-c2ccccc2)n1`, the “viability” value is 117% (inactive).

Regarding `O=C(NCc1ccc2c(c1)OCO2)c1ccc(Cl)s1`, the “viability” value is 98.2% (inactive).

Take `C=CCc1ccc2oc(C(=O)OCC)cc(=O)c2c1O`: the “viability” value is 125% (inactive).

On to `CCc1ccc(C(C)NC(=O)C2CCCO2)cc1` (stereo unspecified), for which the “viability” value is 106% (inactive).

On to `CC1=CC(=O)NP(=O)(Oc2ccc3ccccc3c2)N1` (stereo unspecified), for which the “viability” value is 107% (inactive).

Turning to `O=C(NNc1nc2ccccc2s1)c1ccc(F)cc1`, the “viability” value was 78% (inactive).

On to `Cc1nc2ccc(NC(=O)COc3cccc(F)c3)cc2s1`, for which the “viability” value was 101% (inactive).

On to `COc1cc(/C=C2/C(=O)NN(c3cccc(C)c3)C2=O)ccc1OC(=O)c1ccco1`, for which the “viability” value is 101% (inactive).

As for `COc1cc(NC(=O)C/C(C)=N/NC(=O)c2cccs2)c(OC)cc1Cl`, the “viability” value was 77.3% (inactive).

Take `Cc1cccc2nc(CSc3nc4cc([N+](=O)[O-])ccc4s3)cn12`: the “viability” value is 117% (inactive).

On to `O=C(O)c1ccc(NCc2ccc(Br)cc2)cc1`, for which the “viability” value is 115% (inactive).

Take `O=C(CN1CCOCC1)N/N=C/c1ccc(-c2ccc(Br)cc2)o1`: the “viability” value is 113% (inactive).

For `CCCOC(=O)c1cc(-c2ccc(C=O)o2)ccc1Cl`, the “viability” value is 100% (inactive).

Take `COC(=O)c1cc(-c2ccc(OC)cc2)on1`: the “viability” value is 105% (inactive).

As for `CCOC(=O)CNC(=O)N1c2ccccc2Sc2ccccc21`, the “viability” value was 94.3% (inactive).

For the compound `CCOC(=O)c1sc(NC(=O)CCN2CCOCC2)c(C(=O)OCC)c1C`, the “viability” value is 96.3% (inactive).

Turning to `CCOC(=O)Nc1cccc(OCC(=O)Nc2ccc(OC)cc2OC)c1`, the “viability” value was 111% (inactive).

With `CCOC(=O)c1c(-c2ccccc2)csc1NC(=O)CCN1CCOCC1`, the “viability” value was 78.9% (inactive).

As for `COc1cc(/C=N/Nc2ccc(Cl)c(C(=O)O)c2)ccc1OC(=O)c1ccco1`, the “viability” value is 102% (inactive).

Regarding `CC(C)CSc1nnc2c3ccccc3n(C)c2n1`, the “viability” value was 97% (inactive).

Consider `Cc1ccc(/C(O)=C/c2nc3ccccc3oc2=O)cc1`, for which the “viability” value is 81.1% (inactive).

In the case of `COc1ccc(C(=O)COC(=O)c2ccc(Cl)nc2)c(OC)c1`, the “viability” value was 113% (inactive).

With `O=C1CC(N2CCN(c3ccc(F)cc3)CC2)C(=O)N1Cc1ccccc1` (stereo unspecified), the “viability” value is 113% (inactive).

Regarding `O=C(NNc1c(F)c(F)cc(F)c1F)c1cc2ccccc2oc1=O`, the “viability” value is 83.4% (inactive).

On to `Nc1ccc2cc(Br)ccc2c1`, for which the “viability” value was 105% (inactive).

Consider `O=C(OCC(=O)N1CCCc2ccccc21)c1ccc(S(=O)(=O)C(F)F)cc1`, for which the “viability” value is 113% (inactive).

For the origin of these results see PubChem BioAssay AID489025 (Southern Research Specialized Biocontainment Screening …, 2010).
